Out of some 5,500 compounds screened, about 2,000 (36%) were called active. Roughly 18% stayed inconclusive and do not appear here. No stated cut-off is given here; in the data, active means normalized growth mostly below about 0.91 (no sharp cut-off); inconclusive means no clear call, values can overlap the other calls; inactive means mostly above about 0.92. This is one part of the list.
Test: chemical genetic growth profiling, strain panel (AID 1159580);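 further: tested at 20 µM; growth read once vehicle control cultures reached saturation at 30 °C; 1 = growth at the plate median or of vehicle wells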
Conditions: S. cerevisiae deletion strains, growth OD
[1] = locus YAL013W, strain DEP1, stronger effect = lower value
[2] = locus YDR150W, strain NUM1, stronger effect = lower value
[3] = locus YJR075W, strain HOC1, stronger effect = lower value

Measured: normalized growth

CCNC(=O)[C@H]1O[C@@H](n2cnc3c(N)ncnc32)C(O)[C@H]1O (some centres undefined)
inactive: [1] 1 | locus YAL040C, strain CLN3, stronger effect = lower value 1.02 | locus YCL061C, strain MRC1 (second series), stronger effect = lower value 1 | [2] 1 | locus YDR363W, strain ESC2, stronger effect = lower value 1.03 | locus YER002W, strain NOP16, stronger effect = lower value 1.01 | [3] 1 | locus YNL175C, strain NOP13, stronger effect = lower value 1 | locus YNL197C, strain WHI3, stronger effect = lower value 1.01 | locus YNL224C, strain SQS1, stronger effect = lower value 0.992 | locus YOR083W, strain WHI5 (second series), stronger effect = lower value 1.04

Cc1nc(-c2ccc(S(=O)(=O)N3CCN(c4ncnc5scc(-c6ccccc6)c45)CC3)s2)cs1
inactive: [1] 1.02 | locus YBR229C, strain ROT2, stronger effect = lower value 1 | locus YCL061C, strain MRC1, stronger effect = lower value 1.01 | locus YDL101C, strain DUN1, stronger effect = lower value 1 | [2] 0.936 | locus YEL061C, strain CIN8, stronger effect = lower value 0.995 | locus YGR078C, strain PAC10, stronger effect = lower value 1.01 | locus YHR030C, strain SLT2, stronger effect = lower value 1.04 | locus YHR087W, strain rtc3, stronger effect = lower value 1.02 | locus YJL187C, strain SWE1, stronger effect = lower value 1.02 | locus YJR043C, strain POL32, stronger effect = lower value 1.01 | [3] 1.02 | locus YLR039C, strain RIC1, stronger effect = lower value 1.03 | locus YLR058C, strain SHM2 (second series), stronger effect = lower value 1.01 | locus YLR085C, strain ARP6, stronger effect = lower value 1.05 | locus YLR262C, strain YPT6, stronger effect = lower value 1.02 | locus YML094W, strain GIM5, stronger effect = lower value 1.02 | locus YMR219W, strain ESC1, stronger effect = lower value 1.01 | locus YMR263W, strain SAP30, stronger effect = lower value 1.03 | locus YMR307W, strain GAS1, stronger effect = lower value 0.952 | locus YNL153C, strain GIM3, stronger effect = lower value 1 | locus YNL298W, strain CLA4 (second series), stronger effect = lower value 1.03 | locus YNL322C, strain KRE1, stronger effect = lower value 1.01 | locus YNR030W, strain Alg12, stronger effect = lower value 1.01 | locus YOL006C, strain TOP1, stronger effect = lower value 0.997 | locus YPL055C, strain LGE1, stronger effect = lower value 0.897 | locus YPL241C, strain CIN2, stronger effect = lower value 1.05 | locus YPR135W, strain CTF4, stronger effect = lower value 0.993

— PubChem BioAssay AID1159580 (chemical genetic matrix, 2015)
